# INS-1E GSIS act = GLuc luminescence reporter in INS-1E cells, primary screen for activators of glucose-dependent secretion of insulin; activation, % at 16.6 µM; actives 0.61% (n = 370,000); INS-1E GLuc reporter insulin secretion, 2-3 h;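 active = lowest replicate activation of at least 40%, so every replicate reaches that level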;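 also: 0% = median of neutral control wells and 100% = median of IBMX positive control wells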
# Casp6 inh = human caspase-6 inhibitors, primary screen, biochemical, VEID-R110 fluorescence, single point, set 2. inhibition, % at 12.5 µM. purified caspase-6, Z-VEID-R110 cleavage fluorescence. P55212. actives 0.53% (n = 350,000);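 active = mean inhibition across replicates at least about 35%, with every replicate also reaching that limit, limit read from the data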;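 also: 0% = median of neutral control wells and 100% = no fluorescence left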
# Target sequence (P55212 24-179 limits assumed): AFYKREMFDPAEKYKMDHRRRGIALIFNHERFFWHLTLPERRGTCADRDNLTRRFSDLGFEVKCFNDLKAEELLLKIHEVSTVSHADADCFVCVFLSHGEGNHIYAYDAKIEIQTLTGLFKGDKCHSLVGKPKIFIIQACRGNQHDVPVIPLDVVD
# Target sequence (P55212 194-293 limits assumed): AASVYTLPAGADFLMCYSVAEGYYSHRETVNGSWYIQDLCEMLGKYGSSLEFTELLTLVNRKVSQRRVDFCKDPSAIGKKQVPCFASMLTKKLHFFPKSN
# FGF22 binding = binders of human FGF22 protein, primary screen, FGF22 synaptogenesis inhibitor project, biophysical, thermal shift, single point | Fibroblast growth factor 22 (Homo sapiens), Q9HCT0 | recombinant FGF22 thermal shift, SYPRO orange fluorescence; percent of sucrose octasulfate shift, DMSO zero | activity (Tm shift, normalised), % at 9.99 µM | actives 1.5% (n = 340,000) | AID 651658, 2012;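 active = mean Tm shift, scaled 0 neutral to 100 positive control, at about 1.3% or above, every replicate too, limit read from the data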
# ERAP1 HTS inh = human ERAP1 aminopeptidase inhibitors, primary screen, biochemical, single point, plate reader; recombinant ERAP1, Leu-AMC fluorescence, 60 min; inhibition, % at 10.7 µM; Endoplasmic reticulum aminopeptidase 1 (Homo sapiens), Q9NZ08; AID 652197, 2013; actives 0.15% (n = 340,000);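 active = mean replicate inhibition of at least 30%, or all replicates individually reaching that 30% level; inactive = mean below 30% and not every replicate reaching it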;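 also: 0% = neutral control wells and 100% = L-leucinethiol positive control wells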
# SIRT5 inh = SIRT5 desuccinylase inhibitors, primary screen, biochemical, fluorescence imaging, single point, set 5. NAD-dependent protein deacylase sirtuin-5, mitochondrial (Homo sapiens), Q9NXA8. Purified SirT5, succinyl-peptide AMC, trypsin-coupled fluorescence. inhibition, % at 15 µM. actives 1.1% (n = 330,000); in the data active = inhibition above about 15%
# Starred values were filed as active, the others as inactive; x = no result shown. Rows were chosen to be rich in hits. Some 3.3% of all compounds tested hit in one or more screens of this group.
SMILES,INS-1E GSIS act,Casp6 inh,FGF22 binding,ERAP1 HTS inh,SIRT5 inh
CCOC(=O)c1cnc2ccc(OCC)cc2c1NCCCN1CCOCC1,x,-51,0,9,27*
CCc1ccc([C@@H]2CC=C(C(=O)O)[C@H](c3ccc(C(C)(C)C)cc3)N2S(=O)(=O)c2ccc(C)cc2)cc1,-1,45*,41,5,22*
COc1ccccc1S(=O)(=O)N1[C@@H]2CNC[C@H]1C2c1ccc(-c2ccccc2)cc1 (some centres not stated),7,-4,x,-4,2
O=C(C[C@@H]1C[C@H]2c3cc(NC(=O)Nc4ccccc4)ccc3O[C@H]2[C@@H](CO)O1)NCc1ccccn1,-2,2,x,1,-4
CCOC(=O)c1cc(=O)[nH]c2ccccc12,47,-3,43*,-1,-2
O=C(O)c1ccccc1Nc1ccccc1C(=O)O,7,1,0,1,1
Cc1ccc(S(=O)(=O)N(C)C[C@@H]2Oc3ccc(NC(=O)CCCN(C)C)cc3CC(=O)N([C@@H](C)CO)C[C@H]2C)cc1,-4,0,0,0,-3
O=C(Nc1cccc(C(=O)NC2CCCC2)c1)c1ccccc1,8,-2,0,0,-1
O=C(N/C(=C/c1cccnc1)C(=O)N1CCCCCC1)c1ccccc1,0,4,0,2,-10
O=C(/C=C/c1ccco1)NC(=S)Nc1cccc(C(=O)O)c1,3,36*,1,2,22*
C/C=C/c1ccc2c(c1)O[C@@H](CN(C)Cc1ccccc1F)[C@H](C)CN([C@@H](C)CO)S2(=O)=O,-20,-1,0,-2,19*
Cc1cc(C)n(C(=O)CNC(=O)c2cccs2)n1,-6,3,x,2,23*
COC(=O)[C@]1(C)N[C@H](c2ccc(-c3cccc(Cl)c3)cc2)[C@@H]2C(=O)N(C)C(=O)[C@@H]21,x,1,0,0,x
CCOC(=O)Cc1c(Cl)c2ccccc2[nH]c1=O,8,-1,43*,-3,0
COc1ccccc1Nc1nc2cc(C)ccc2cc1C#N,-6,1,43*,-1,1
COc1ccccc1NC(=O)N1CC(=O)N2[C@H](CO)[C@@H](c3ccc(C#CC4CC4)cc3)[C@H]2C1,-2,x,x,x,22*
C[n+]1cccc(C(=O)N/N=C/c2ccc3c(c2)OCO3)c1,4,-1,1,46*,11
CC(C)NC(=O)Nc1ccc2c(c1)C(=O)N(C)[C@@H]1CC[C@@H](CC(=O)NC3CCCCC3)O[C@H]1CO2,-4,x,0,x,x
CC1(C)N=C(c2ccccc2)C(c2ccccc2)=N1,41*,-2,0,1,-5
CN1C(=O)c2cc(NC(=O)C3CCC3)ccc2OC[C@@H]2O[C@@H](CC(=O)NCC3CCCCC3)CC[C@H]21,-6,1,x,-2,3
O=C(NCCNC(=O)Nc1ccc(Cl)cc1)Nc1ccc(Cl)cc1,7,-1,0,-3,-1
CCCn1c(=N)n(CC(=O)OCC)c2ccccc21,4,x,x,x,x
COc1ccc(NC(=O)N(C)C[C@@H]2Oc3cc(C#CCC(C)C)ccc3S(=O)(=O)N([C@H](C)CO)C[C@@H]2C)cc1,-37,-1,0,0,31*
Cc1cc(-c2ccc(Br)cc2)n[nH]1,10,2,0,x,16*
Cc1ccc2c(c1)N(Cc1cccc(F)c1)C(=O)C(C)O2 (configuration not stated),-21,0,0,-3,-3
CCCCC[C@H](O)/C=C/C1C(=O)C=C[C@H]1C/C=C\CCCC(=O)OC (some centres not stated),-7,53*,0,0,5
C[C@@H]1CN([C@H](C)CO)C(=O)c2cccc(NC(=O)Nc3ccc(C(F)(F)F)cc3)c2O[C@H]1CN(C)Cc1ccc(Cl)c(Cl)c1,-6,2,0,0,9

# Source: PubChem BioAssay (Broad Institute)
